According to PubChem BioAssay (NCATS):
Results filed as inconclusive are left out. Where a call stands in place of a potency, no number is given. Calls of active or inactive are those of the source. Calls follow the shape of the dose curve; as a rule, active = well fitted inhibition curve with a large enough effect; inconclusive = small, poorly fitted or top-dose-only effect; inactive = flat fitted curve, though single readings scatter.

What was measured:
Assay in all cases: qHTS profiling for inhibitors of Plasmodium falciparum proliferation (AID 504749); also: nearly all actives have a fitted effect of over 60% in size
Settings in all cases: P. falciparum in erythrocytes, SYBR Green DNA, 72 h; series mostly up to 28.7 µM
[1] = tested on: CP238
Method in brief: (§1)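 P. falciparum-infected erythrocytes (0.3% parasitemia, 2.5% hematocrit) incubated with compound 72 h at 37 C, 5% CO2. Parasite DNA detected by SYBR Green after lysis, overnight at room temperature; normalised to 0.29 uM artemisinin and DMSO.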

[2] = tested on: CP247
Method in brief: as §1

[3] = tested on: CP250
Method in brief: as §1

[4] = tested on: CP252
Method in brief: as §1

[5] = tested on: CP256
Method in brief: as §1

[6] = tested on: CP260
Method in brief: as §1

[7] = tested on: CP262
Method in brief: as §1

[8] = tested on: CP265
Method in brief: as §1

[9] = tested on: CP266
Method in brief: as §1

[10] = tested on: CP268
Method in brief: as §1

[11] = tested on: CP269
Method in brief: as §1

[12] = tested on: CP286
Method in brief: as §1

[13] = tested on: CP291
Method in brief: as §1

[14] = tested on: CP297
Method in brief: as §1

[15] = tested on: CP305
Method in brief: as §1

[16] = tested on: CP315
Method in brief: as §1

[17] = tested on: CP325
Method in brief: as §1

[18] = tested on: CP329
Method in brief: as §1

[19] = tested on: CP335
Method in brief: as §1

[20] = tested on: DFO2036
Method in brief: as §1
Potency is read from the fitted curve at half-maximal effect.

Structure (SMILES)	Potency [1]	Potency [2]	Potency [3]	Potency [4]	Potency [5]	Potency [6]	Potency [7]	Potency [8]	Potency [9]	Potency [10]	Potency [11]	Potency [12]	Potency [13]	Potency [14]	Potency [15]	Potency [16]	Potency [17]	Potency [18]	Potency [19]	Potency [20]
Cc1ccnc2c1NC(=O)c1cccnc1N2C1CC1	inactive	inactive	inactive	inactive	inactive	inactive	inactive	inactive	inactive	inactive	inactive	inactive	inactive	inactive	inactive	inactive	inactive	inactive	inactive	inactive
CC[C@H](NC(C)C)[C@H](O)c1ccc(O)c2[nH]c(=O)ccc12	inactive	inactive	inactive	inactive	inactive	inactive	inactive	inactive	inactive	inactive	inactive	inactive	inactive	inactive	inactive	inactive	inactive	inactive	inactive	inactive
O=NN(CCCl)C(=O)NC1CCCCC1	inactive	inactive	inactive	inactive	inactive	inactive	inactive	inactive	inactive	inactive	inactive	inactive	inactive	inactive	inactive	inactive	inactive	inactive	inactive	inactive
COc1cc(NCc2ccc3nc(N)nc(N)c3c2C)cc(OC)c1OC	0.631 µM (active)	0.447 µM (active)	0.794 µM (active)	0.251 µM (active)	0.316 µM (active)	0.158 µM (active)	0.169 µM (active)	3.16 µM (active)	4.26 µM (active)	0.953 µM (active)	3.38 µM (active)	0.178 µM (active)	0.478 µM (active)	0.426 µM (active)	0.601 µM (active)	0.849 µM (active)	0.953 µM (active)	0.379 µM (active)	0.151 µM (active)	0.355 µM (active)
CC(C)NCC(O)c1ccc(NS(C)(=O)=O)cc1 (stereo not given)	inactive	inactive	inactive	inactive	inactive	inactive	inactive	inactive	inactive	inactive	inactive	inactive	inactive	inactive	inactive	inactive	inactive	inactive	inactive	inactive
CC1=NN(c2ccccc2)C(=O)C1	inactive	inactive	inactive	inactive	inactive	inactive	inactive	inactive	inactive	inactive	inactive	inactive	inactive	inactive	inactive	inactive	inactive	inactive	inactive	inactive
CCOC(=O)[C@H](CCc1ccccc1)N[C@H]1CS[C@H](c2cccs2)CN(CC(=O)O)C1=O	inactive	inactive	inactive	inactive	inactive	inactive	inactive	inactive	inactive	inactive	inactive	inactive	inactive	inactive	inactive	inactive	inactive	inactive	inactive	inactive
O=C(O)c1cc(=O)[nH]c(=O)[nH]1	inactive	inactive	inactive	inactive	inactive	inactive	inactive	inactive	inactive	inactive	inactive	inactive	inactive	inactive	inactive	inactive	inactive	inactive	inactive	inactive
S=P(N1CC1)(N1CC1)N1CC1	inactive	inactive	inactive	inactive	inactive	inactive	inactive	inactive	inactive	inactive	inactive	inactive	inactive	inactive	inactive	inactive	inactive	inactive	inactive	inactive
CCc1cc(C(N)=S)ccn1	inactive	inactive	inactive	inactive	inactive	inactive	inactive	inactive	inactive	inactive	inactive	inactive	inactive	inactive	inactive	inactive	inactive	inactive	inactive	inactive
C#CCN[C@@H]1CCc2ccccc21	inactive	inactive	inactive	inactive	inactive	inactive	inactive	inactive	inactive	inactive	inactive	inactive	inactive	inactive	inactive	inactive	inactive	inactive	inactive	inactive
O=P(O)(O)C(O)(Cc1cccnc1)P(=O)(O)O	inactive	inactive	inactive	inactive	inactive	inactive	inactive	inactive	inactive	inactive	inactive	inactive	inactive	inactive	inactive	inactive	inactive	inactive	inactive	inactive
Nc1ccc(S(=O)(=O)Nc2ccccn2)cc1	inactive	inactive	inactive	inactive	inactive	inactive	inactive	inactive	inactive	inactive	inactive	inactive	inactive	inactive	inactive	inactive	inactive	inactive	inactive	inactive
N[C@@H](C(=O)N[C@@H]1C(=O)N2C(C(=O)O)=C(Cl)CS[C@H]12)c1ccccc1	inactive	inactive	inactive	inactive	inactive	inactive	inactive	inactive	inactive	inactive	inactive	inactive	inactive	inactive	inactive	inactive	inactive	inactive	inactive	inactive
CCN(C)C(=O)Oc1cccc([C@H](C)N(C)C)c1	inactive	inactive	inactive	inactive	inactive	inactive	inactive	inactive	inactive	inactive	inactive	inactive	inactive	inactive	inactive	inactive	inactive	inactive	inactive	inactive
CN(C)c1ccc(C(=C2C=CC(=[N+](C)C)C=C2)c2ccc(N(C)C)cc2)cc1	0.398 µM (active)	0.355 µM (active)	0.316 µM (active)	0.224 µM (active)	0.158 µM (active)	0.224 µM (active)	0.239 µM (active)	0.316 µM (active)	0.601 µM (active)	0.849 µM (active)	0.239 µM (active)	0.178 µM (active)	0.675 µM (active)	0.953 µM (active)	0.338 µM (active)	0.953 µM (active)	0.478 µM (active)	0.601 µM (active)	0.301 µM (active)	0.199 µM (active)
COc1ncnc(NS(=O)(=O)c2ccc(N)cc2)c1OC	inactive	inactive	inactive	inactive	inactive	inactive	inactive	inactive	inactive	inactive	inactive	inactive	inactive	inactive	inactive	inactive	inactive	inactive	inactive	inactive
Nc1nc(N)c2nc(CNc3ccc(C(=O)NC(CCC(=O)O)C(=O)O)cc3)cnc2n1 (stereo not given)	inactive	inactive	inactive	inactive	inactive	inactive	inactive	inactive	inactive	inactive	inactive	inactive	inactive	inactive	inactive	inactive	inactive	inactive	inactive	inactive
NC(N)=NC(N)=NCCc1ccccc1	inactive	inactive	inactive	inactive	inactive	inactive	inactive	inactive	inactive	inactive	inactive	inactive	inactive	inactive	inactive	inactive	inactive	inactive	inactive	inactive
CNNCc1ccc(C(=O)NC(C)C)cc1	inactive	inactive	inactive	inactive	inactive	inactive	inactive	inactive	inactive	inactive	inactive	inactive	inactive	inactive	inactive	inactive	inactive	inactive	inactive	inactive
N=C(N)c1ccc(OCCCCCOc2ccc(C(=N)N)cc2)cc1	2.24 µM (active)	1.12 µM (active)	2.51 µM (active)	2 µM (active)	0.501 µM (active)	2 µM (active)	0.757 µM (active)	2.82 µM (active)	1.69 µM (active)	1.35 µM (active)	0.536 µM (active)	1.12 µM (active)	1.2 µM (active)	0.601 µM (active)	0.536 µM (active)	1.35 µM (active)	1.07 µM (active)	0.849 µM (active)	1.35 µM (active)	1 µM (active)
CN1CCN(c2c(F)cc3c(=O)c(C(=O)O)cn(CCF)c3c2F)CC1	inactive	inactive	inactive	inactive	inactive	inactive	inactive	inactive	inactive	inactive	inactive	inactive	inactive	inactive	inactive	inactive	inactive	inactive	inactive	inactive
C[C@]12C=CC(=O)C=C1CC[C@@H]1[C@@H]2C(=O)C[C@@]2(C)[C@H]1CC[C@]2(O)C(=O)CO	inactive	inactive	inactive	inactive	inactive	inactive	inactive	inactive	inactive	inactive	inactive	inactive	inactive	inactive	inactive	inactive	inactive	inactive	inactive	inactive
Cn1nnc2c(C(N)=O)ncn2c1=O	inactive	inactive	inactive	inactive	inactive	inactive	inactive	inactive	inactive	inactive	inactive	inactive	inactive	inactive	inactive	inactive	inactive	inactive	inactive	inactive
Cc1cccc(Nc2ccncc2S(=O)(=O)NC(=O)NC(C)C)c1	inactive	inactive	inactive	inactive	inactive	inactive	inactive	inactive	inactive	inactive	inactive	inactive	inactive	inactive	inactive	inactive	inactive	inactive	inactive	inactive
